PubChem BioAssay (EPA / NIEHS)
More than one record can exist for a structure, and the calls need not agree. Calls of active or inactive are those of the source. How the source made its calls: active means hit-call score of the fitted dose curve at least 0.9, where 1 is the maximum; inactive means score below 0.9.

Each molecule was assayed against X-box-binding protein 1 (Homo sapiens) (UniProt P17861) (assay: ATG_Xbp1_CIS: Attagene CIS-FACTORIAL HepG2 Assay for human X-box Binding Protein 1 (XBP1) (AID 2282972)). Settings: HepG2 XBP1 cis-element reporter, Attagene multiplex; actives raise or lower the signal.
Method: ATG_CIS is a cell-based, multiplexed-readout assay that uses HepG2, a human liver cell line, with measurements taken at 24 hours after chemical dosing in a 24-well plate.ATG_Xbp1_CIS is one of 52 assay component(s) measured or calculated from the ATG_CIS assay. It is designed to make measurements of mRNA induction, a form of inducible reporter, as detected with fluorescence intensity signals by Reverse transcription polymerase chain reaction (RT-PCR) and Capillary electrophoresis technology.Data from the assay component ATG_Xbp1_CIS was analyzed into 1 assay endpoint. This assay endpoint, ATG_Xbp1_CIS, was analyzed with bidirectional fitting relative to DMSO as the negative control and baseline of activity. Using a type of inducible reporter, measures of mRNA for gain or loss-of-signal activity can be used to understand the reporter gene at the transcription factor-level as they relate to the gene XBP1. Furthermore, this assay endpoint can be referred to as a primary readout, because this assay has produced multiple assay endpoints where this one serves a reporter gene function. To generalize the intended target to other relatable targets, this assay endpoint is annotated to the dna binding intended target family, where the subfamily is basic leucine zipper.
Human liver HepG2 cells are transiently transfected with multiple reporter transcription units (MRTUs) in 6-well plates using FuGene 6 reagent (Roche; 3 ml FuGene/1 mg DNA). The MRTU constructs are regulated by a cis-regulating element (promoter). […] A major difference between the CIS and TRANS system is that in CIS activities of endogenous TFs are measured, whereas the TRANS assay evaluates changes in activities of exogenous, chimeric NR-Gal4 proteins. […] At the end of 24 hour incubation, total RNA was isolated using TriZol reagent (Invitrogen). The isolated RNA is then reverse-transcribed using oligo(dT) primer and Mo-MLV reverse transcriptase (Invitrogen) with DNAse I (Ambion) treatment for 30 min. The one-tenth of the produced cDNA was amplified by PCR using Taq DNA polymerase (Invitrogen) and two reporter sequence-specific primers. The PCR products were fluorescently labeled by primer extension with 6-arboxyfluorescein (6-FAM) 5'-labeled reporter sequence-specific primer (2 min at 95 C, 20 s at 68 C and 10 min at 72 C) and these products were digested with 5U of HpaI (New England Biolabs) for 2h at 37 C. The fragments were purified using Qiaquick PCR columns (Qiagen), analyzed on an ABI 3130xL genetic analyzer (Applied Biosystems) with peak positions identified by using a set of X-rhodamine (ROX)-labeled MapMarker1000 molecular weight standards (BioVentures). The raw capillary electrophoresis data was processed using Attagraph software (Attagene).

Chain of X-box-binding protein 1 (Homo sapiens) (P17861 whole entry, looked up): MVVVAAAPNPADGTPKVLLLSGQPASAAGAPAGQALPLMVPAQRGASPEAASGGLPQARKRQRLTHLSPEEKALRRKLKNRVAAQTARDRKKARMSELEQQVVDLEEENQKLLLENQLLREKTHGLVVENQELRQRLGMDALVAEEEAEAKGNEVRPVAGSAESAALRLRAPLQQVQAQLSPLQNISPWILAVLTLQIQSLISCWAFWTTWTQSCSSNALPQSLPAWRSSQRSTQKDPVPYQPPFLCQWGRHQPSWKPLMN

AC50, active:
O=S(=O)(c1ccc(OCc2ccccc2)cc1)c1ccccc1O 31 µM, O=C(CCCN1CCC(O)(c2ccc(Cl)cc2)CC1)c1ccc(F)cc1 50.3 µM, CCOC(=O)c1nc(C(Cl)(Cl)Cl)n(-c2ccc(Cl)cc2Cl)n1 178 µM, OCCN1CN(CCO)CN(CCO)C1 164 µM, C=C(c1ccc(C(=O)O)cc1)c1cc2c(cc1C)C(C)(C)CCC2(C)C 16.9 µM, CCCCCCCCCCCC[N+](C)(C)Cc1ccccc1 11.1 µM

outcome, inactive:
CC(=O)CC(C)C, O=c1cc(-c2ccccc2)oc2ccc3ccccc3c12, Cc1ccccc1OCC(=O)O, C[C@]12CC[C@@H]3c4ccc(O)cc4CC[C@H]3[C@@H]1C[C@@H](O)[C@@H]2O, CC1CCC(CO)CC1 (stereo not given), O=C(O)CCC(F)(F)C(F)(F)C(F)(F)C(F)(F)C(F)(F)F, CC1=NN(c2ccccc2)C(=O)C1, COC1=CC(=O)C[C@@H](C)[C@]12Oc1c(Cl)c(OC)cc(OC)c1C2=O, CN(C)CCOC(c1ccccc1)c1ccccc1, O=C1OC2(c3ccccc31)c1cc(I)c(O)c(I)c1Oc1c2cc(I)c(O)c1I, O=C1C=CC(=O)N1c1cccc(N2C(=O)C=CC2=O)c1, CC[N+](CC)(CC)Cc1ccccc1, O=CC(F)(F)C(F)(F)C(F)(F)F, Clc1ccc(Nc2nnc(Cc3ccncc3)c3ccccc23)cc1, COC(=O)C(F)(F)C(F)(F)C(F)(F)F, FCOC(C(F)(F)F)C(F)(F)F, O=C(NCc1ncc(C(F)(F)F)cc1Cl)c1c(Cl)cccc1Cl, O=C(c1ccccc1)c1ccccc1, CCCCCCCCCCCCCCCCCC[N+](C)(C)Cc1ccccc1, Oc1c(Cl)ccc(Cl)c1Cl, CC1=CC(=O)c2ccccc2C1=O, FC(F)(F)C1(F)C(F)(F)C(F)(F)C(F)(F)C1(F)F, C=CC(C)(CCC=C(C)C)OC(C)=O (stereo not given), C=C(c1ccc(C(=O)O)cc1)c1cc2c(cc1C)C(C)(C)CCC2(C)C, CCCCCCCCCCCCCCC, CCCCCCCCCCCC[N+](C)(C)CCCCCCCCCCCC, c1cc2cccc3c4cccc5cccc(c(c1)c23)c54, CC(=O)Nc1ccc(S(N)(=O)=O)cc1, CCCCCCCCCCCC[N+](C)(C)Cc1ccccc1, Brc1ccc(Oc2ccc(Br)cc2Br)cc1, Nc1ccn([C@@H]2O[C@H](CO)[C@@H](O)C2O)c(=O)n1 (stereo not given in full), C=CC(=C)CC/C=C(\C)CCC=C(C)C, CC(C)c1c(C(=O)Nc2ccccc2)c(-c2ccccc2)c(-c2ccc(F)cc2)n1CC[C@@H](O)C[C@@H](O)CC(=O)O, O=C(O)c1cccc(C(=O)O)n1
